Drawing on PubChem BioAssay (NCI), this text covers growth for 27 compounds.

Common to all, as to assay: NCI-60 one-dose screen, 48 h (100 = growth as untreated, 0 = no growth, -100 = all killed)
Conditions in all cases: 10 µM unless noted

The test system of assay [1] is SK-MEL-2 melanoma.
Assay [2] relates to EKVX NSCLC.
Assay [3] has as its system SN12C renal.
Assay [4] concerns UO-31 renal.
Assay [5] deals with TK-10 renal.
Assay [6] deals with ACHN renal.
The test system of assay [7] is CAKI-1 renal.
Assay [8] relates to A498 renal.
Assay [9] deals with CCRF-CEM leukemia.
The subject of assay [10] is MOLT-4 leukemia.

About 83,000 compounds went through this panel and 20% of them were active in at least one assay; those are over-represented in the sample as a whole.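 In brief: 96-well plates, 48 h treatment, single concentration, percent growth endpoint.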 Values without a mark were called inactive. Activity calls are given as the source filed them. The calls were made as follows: active = growth percent below 10; inactive = the rest.

Turning to `O=C(NCc1ccccc1)C(Cl)Cl`, the growth in assay [1] was 96.2%; in assay [2], 95.4%; in assay [3], 104%; in [4], 91.5%; in assay [5] it was 90.2%; in assay [6] it was 104%. Besides, the growth in assay [7] is 96.5%; in assay [8] it was 94.4%; in [9], 103%.

In the case of `CNC(=O)c1cc(Oc2cccc3nc(NC(=O)Nc4cc(C(F)(F)F)cc(C(F)(F)F)c4)ccc23)ccn1`, the growth was 51% in assay [1]; 26.7% in assay [2]; 12.1% in [3]; 11.7% in [4]; -25% (active) in assay [5]; -25.8% (active) in [6]. The growth is 23.6% in assay [7], -36% (active) in assay [8], 73.3% in assay [9] and 89.5% in assay [10].

In the case of `CCCCCCCCCCCCCCNC(=O)Nc1ccc(Cl)c(Cl)c1`, the growth is 14.5% in [1]; 31.9% in [2]; 20.2% in assay [3]; 8.71% (active) in [4]; 41.3% in assay [5]; 9.14% (active) in assay [6]. Also, the results for the growth in assay [7], in assay [8] and in assay [9] were 10.8%, 96.7% and 63.7%, respectively.

Regarding `CCOc1ccc(/C=C(\C#N)c2cc3ccccc3[nH]2)cc1`, the growth was 36.1% in assay [1]; 72.5% in assay [2]; 62.7% in assay [3]; 69.5% in assay [4]; 79.3% in assay [5]; 81.8% in assay [6]. The figures for the growth in assay [7], in assay [8] and in [9] were 40.3%, 56.9% and 63.4%, respectively.

On to `CN(C)c1ccc(N=Nc2ccc3ccccc3c2)cc1`, for which the growth is 98.7% in assay [1]; 83.5% in assay [2]; 87% in assay [3]; 57% in assay [4]; 91.4% in assay [5]; 87.8% in assay [6]. The growth is 91.4% in [7], 88.5% in assay [8] and 72% in [9].

For the compound `CC(C)C1=NOC(=O)C1=Cc1cn(-c2ccccc2)nc1-c1cccc([N+](=O)[O-])c1`, the growth is 101% in assay [1]; 99.3% in assay [2]; 78.3% in [3]; 74.3% in [4]; 89.5% in assay [5]; 99.2% in assay [6]. The growth is 64.6% in assay [7], 76.3% in [8] and 2.68% (active) in [9].

For `C=C(C)[C@@H]1CC[C@]2(C(=O)NCCNCCNCCN)CC[C@]3(C)[C@H](CC[C@@H]4[C@@]5(C)CCC(=O)C(C)(C)[C@@H]5CC[C@]43C)[C@@H]12`, the growth in assay [1] is 56.4% [100 µM]; in assay [2], 11.4% [100 µM]; in assay [3], -88.5% [100 µM] (active); in assay [4], -96.4% [100 µM] (active); in assay [5], -77.7% [100 µM] (active); in assay [6] it was -83.3% [100 µM] (active). Further, the results for the growth in [7], in assay [8] and in [9] were -8.79% [100 µM] (active), 80.8% [100 µM] and -11.3% [100 µM] (active), respectively.

For the compound `NC(=O)c1cccc(-c2ccc(S(=O)(=O)Nc3ccc4c(c3)N(C(=O)C3CC3)CCC4)cc2)c1`, the growth in [1] was 7.54% (active); in assay [2] it was 67.1%; in assay [3], 52.1%; in assay [4], 82.2%; in assay [5], 77.8%; in assay [6] it was 79.2%. Moreover, the growth was 72.4% in assay [7], 5.86% (active) in assay [8] and 33.5% in assay [9].

For the compound `Oc1ccc(N=Nc2nccs2)c(O)c1`, the growth was 97.7% in assay [1]; 41.4% in assay [2]; 73.7% in assay [3]; 39.2% in [4]; 60.3% in assay [5]; 30.3% in assay [6]. Besides, the growth in assay [7] was 25.9%; in [8], 225%; in [9], 19.5%.

For the compound `C=C(CN=[N+]=[N-])[C@@H]1CC[C@]2(C)[C@H](CC[C@@H]3[C@H]4[C@H]5OC(=O)[C@@]4(CCC5(C)C)CC[C@]32C)[C@@]1(C)CCC#N`, the growth was 83.4% [100 µM] in [1]; 90.6% [100 µM] in [2]; 76.2% [100 µM] in [3]; 80.2% [100 µM] in assay [4]; 105% [100 µM] in [5]; 93.9% [100 µM] in [6]. Besides, the growth was 53.5% [100 µM] in assay [7], 85.2% [100 µM] in assay [8], 74.6% [100 µM] in [9] and 58% [100 µM] in assay [10].

Regarding `FC(F)(F)c1ccc2c(c1)Sc1ccccc1N2`, the growth in assay [1] is 106%; in assay [2] it was 91.6%; in [3] it was 100%; in assay [4], 73.6%; in [5] it was 101%; in [6], 101%. Moreover, the growth was 82% in assay [7], 80.7% in assay [8], 102% in [9] and 88.7% in [10].

Consider `CCOC(=O)c1cnc2ccc(Br)cc2c1Nc1cccc(S(N)(=O)=O)c1`, for which the growth in [1] is 109%; in [2] it was 96.2%; in assay [3] it was 97.3%; in assay [4], 81.2%; in assay [5], 105%; in assay [6], 96.2%. The growth in assay [7] was 74.1%; in assay [8], 66.5%; in [9], 102%.

For the compound `CSc1nc2c(c(=O)n1C)C1(C(=O)N(Cc3ccccc3)c3ccccc31)c1c(nc(SC)n(C)c1=O)N2`, the growth is 80.8% in [1]; 100% in [2]; 95.1% in assay [3]; 73.9% in [4]; 113% in assay [5]; 77.5% in assay [6]. The results for the growth in assay [7], in assay [8] and in assay [9] were 103%, 72.6% and 98.8%, respectively.

For `COc1ccc(N(c2nc(-c3ccc([N+](=O)[O-])cc3)cs2)C(C)C)cc1`, the growth in assay [1] is 92.1%; in [2], 65.8%; in assay [3] it was 91.4%; in [4] it was 69.3%; in [5] it was 88.9%; in [6] it was 89%. In addition, the growth was 62.6% in assay [7], 59.5% in assay [8] and 62.5% in assay [9].

As for `NNC(=O)c1ccc(C(=O)NN)cc1`, the growth was 122% in [1]; 101% in [2]; 109% in assay [3]; 87.1% in assay [4]; 105% in assay [5]; 111% in assay [6]. For the same compound, the growth in assay [7] was 105%; in assay [8], 70.2%; in assay [9], 94.4%; in assay [10], 130%.

In the case of `COc1ncc(-c2ccc3nccc(C#CCCCCC(=O)O)c3c2)cc1NS(=O)(=O)c1ccc(F)cc1F`, the growth in [1] was 31.3%; in [2] it was 22%; in assay [3], 40.8%; in [4] it was 12.5%; in assay [5], 3.96% (active); in assay [6] it was 32%. For the same compound, the results for the growth in assay [7], in assay [8] and in assay [9] were 14.1%, -34.5% (active) and 24.4%, respectively.

Consider `COc1ncc(-c2ccc3nc(N)n(-c4ccccc4C(F)(F)F)c(=O)c3c2)cc1S(=O)(=O)Nc1ccc(F)cc1F`, for which the growth in assay [1] is 29.2%; in assay [2] it was 20.9%; in assay [3], 56%; in assay [4], -13.4% (active); in assay [5], 54.5%; in assay [6] it was 69.3%. Moreover, the growth in [7] is 17.3%; in [8], -22.2% (active); in assay [9], 24.5%.

As to `CCNC(=O)N1CCc2c(Cl)c3c(c(OC)c2[C@@H]1[C@H]1OCc2c1ccc(OC)c2OC)OCCO3`, the growth in [1] was 22.8%; in [2], 48.7%; in assay [3], 38.1%; in assay [4], 34.2%; in [5], 47.7%; in assay [6], 31.5%. The growth was 24.3% in assay [7], -20.6% (active) in [8] and 12.3% in assay [9].

Regarding `CN(C)c1ccc(-c2ccc(-c3ccc(C(=N)N)cc3)s2)cc1`, the growth in assay [1] was 107%; in [2], 85.9%; in assay [3], -50.1% (active); in assay [4] it was 80.8%; in assay [5] it was -87.9% (active); in assay [6] it was -38.8% (active). The growth in assay [7] was 96.6%; in [8], 0.528% (active); in assay [9], -22.5% (active); in [10] it was 2.73% (active).

As for `COc1ccc2nc3cc(Cl)ccc3c(Nc3ccc(O)cc3)c2c1`, the growth in assay [1] is 110%; in [2] it was 94.5%; in assay [3], 67.2%; in assay [4], 62.1%; in assay [5], 88%; in assay [6], 66.6%. Besides, the growth in [7] is 71.5%; in [8], 57.2%; in assay [9], 23.9%.

Take `O=C(N/N=C/c1ccc([N+](=O)[O-])cc1)c1ccc(Br)o1`: the growth in assay [1] was 33.6%; in [2] it was 112%; in [3], 102%; in [4] it was -17.5% (active); in [5], 131%; in assay [6], 107%. Also, the growth in assay [7] is 106%; in [8], 116%; in [9] it was 99.5%; in [10] it was 123%.

For `CCOC(=O)c1sc2nc(-c3cc(OC)c(OC)c(OC)c3)nc(N3CCOCC3)c2c1C`, the growth is 28.1% in assay [1]; 39.5% in assay [2]; 36% in assay [3]; 22.4% in assay [4]; 48.3% in assay [5]; 33.6% in [6]. The values for the growth in [7], in assay [8] and in assay [9] were 31.6%, -0.941% (active) and 17.1%, respectively.

For the compound `CC(=O)Nc1ccc2nc3ccc(NC(C)=O)cc3[n+](-c3ccccc3)c2c1`, the growth is 106% in assay [1]; 118% in assay [2]; 104% in assay [3]; 93.3% in assay [4]; 140% in assay [5]; 98.9% in [6]. Moreover, the values for the growth in [7], in assay [8] and in assay [9] were 122%, 158% and 73.1%, respectively.

For the compound `O=C(O)c1ccccc1C(F)(F)F`, the growth in assay [1] was 112%; in assay [2], 93.2%; in [3] it was 90.9%; in [4], 95.3%; in assay [5] it was 111%; in assay [6], 92.6%. Moreover, the growth is 87.8% in assay [7], 74.5% in assay [8], 108% in [9] and 97.1% in [10].

Regarding `CC/C=C(\C)C(CCC)(CN=O)C(=O)OCC` (configuration not stated), the growth in assay [1] was 106%; in assay [2], 112%; in assay [3], 108%; in assay [4] it was 90.4%; in [5], 103%; in assay [6], 110%. For the same compound, the growth was 104% in assay [7], 114% in assay [8], 101% in assay [9] and 90.1% in assay [10].

`CCOc1cccc2c(NC(C)CCCN(CC)CC)c(C)cnc12` (configuration not stated): the growth in assay [1] is 105%; in assay [2], 104%; in assay [3], 95.2%; in assay [4], 73.3%; in assay [5] it was 101%; in assay [6], 109%. The growth in assay [7] was 103%; in assay [8], 97.7%; in assay [9], 108%; in [10], 93.2%.

Consider `Cc1ccc2c(c1)/C(=N\N=C/c1cn(C(C)C)c3ccccc13)C(=O)N2`, for which the growth in assay [1] is 81.2%; in [2] it was 61.9%; in [3], 56.4%; in [4], 57.8%; in assay [5], 81.4%; in assay [6], 55.4%. Also, the growth in assay [7] is 64.4%; in assay [8], 86.1%; in assay [9] it was 6.69% (active).
